In PubChem BioAssay AID1159580 (chemical genetic matrix, 2015):
In all, about 5,500 compounds went through this assay and about 2,000 (36%) were called active. Inconclusive results (about 18%) are left out. Rule as the data show it: active = normalized growth mostly below about 0.91 (no sharp cut-off); inconclusive = no clear call, values can overlap the other calls; inactive = mostly above about 0.92. Some of the results follow.

Experiment: chemical genetic growth profiling, strain panel (AID 1159580);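 also: tested at 20 µM; growth read once vehicle control cultures reached saturation at 30 °C; 1 = growth at the plate median or of vehicle wells; lower values mean less growth of the strain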
Conditions: growth OD
[1] = S. cerevisiae deletion strains, locus YHR030C, strain SLT2, active compounds read low
[2] = S. cerevisiae deletion strains, locus YJL095W, strain BCK1, active compounds read low

Measured: normalized growth

CC(C)CCCC(C)C1CCC2C3CC[C@H]4C[C@@H](O)CC[C@]4(C)C3CC[C@]12C (stereo partly drawn)
inactive: S. cerevisiae deletion strains, locus YAL013W, strain DEP1, active compounds read low 1 | S. cerevisiae deletion strains, locus YBR021W, strain FUR4, active compounds read low 1 | S. cerevisiae deletion strains, locus YBR229C, strain ROT2, active compounds read low 1.01 | S. cerevisiae deletion strains, locus YCL029C, strain bik1, active compounds read low 1.03 | S. cerevisiae deletion strains, locus YDL035C, strain GPR1, active compounds read low 1 | S. cerevisiae deletion strains, locus YDL074C, strain BRE1, active compounds read low 1.02 | S. cerevisiae deletion strains, locus YDL101C, strain DUN1, active compounds read low 1.01 | S. cerevisiae deletion strains, locus YDL185W, strain tfp1, active compounds read low 1.01 | S. cerevisiae deletion strains, locus YDL192W, strain arf1, active compounds read low 1.01 | S. cerevisiae deletion strains, locus YDR101C, strain arx1, active compounds read low 1.04 | S. cerevisiae deletion strains, locus YDR162C, strain NBP2, active compounds read low 0.987 | S. cerevisiae deletion strains, locus YDR318W, strain mcm21, active compounds read low 0.984 | S. cerevisiae deletion strains, locus YDR388W, active compounds read low 0.997 | S. cerevisiae deletion strains, locus YDR502C, strain sam2, active compounds read low 1.03 | S. cerevisiae deletion strains, locus YEL061C, strain CIN8, active compounds read low 0.995 | S. cerevisiae deletion strains, locus YER110C, active compounds read low 1 | S. cerevisiae deletion strains, locus YER155C, strain BEM2, active compounds read low 0.997 | S. cerevisiae deletion strains, locus YER167W, strain BCK2, active compounds read low 0.997 | S. cerevisiae deletion strains, locus YGL078C, strain dbp3, active compounds read low 1.02 | S. cerevisiae deletion strains, locus YGL086W, strain mad1, active compounds read low 1.03 | S. cerevisiae deletion strains, locus YGL248W, strain PDE1, active compounds read low 1 | S. cerevisiae deletion strains, locus YGR135W, strain pre9, active compounds read low 0.99 | S. cerevisiae deletion strains, locus YGR229C, strain SMI1, active compounds read low 1 | S. cerevisiae deletion strains, locus YGR252W, strain gcn5, active compounds read low 0.96 | [1] 0.996 | S. cerevisiae deletion strains, locus YHR079C, strain IRE1 (second series), active compounds read low 0.995 | S. cerevisiae deletion strains, locus YHR094C, strain hxt1, active compounds read low 0.995 | S. cerevisiae deletion strains, locus YHR129C, strain ARP1, active compounds read low 1.01 | S. cerevisiae deletion strains, locus YHR200W, strain rpn10, active compounds read low 1.01 | S. cerevisiae deletion strains, locus YIL066C, strain RNR3, active compounds read low 1 | S. cerevisiae deletion strains, locus YIL073C, strain SPO22, active compounds read low 1.02 | S. cerevisiae deletion strains, locus YIL125W, strain kgd1, active compounds read low 1.01 | S. cerevisiae deletion strains, locus YIR030C, strain dcg1, active compounds read low 1 | [2] 0.997 | S. cerevisiae deletion strains, locus YJL134W, strain LCB3, active compounds read low 1.01 | S. cerevisiae deletion strains, locus YJL168C, strain set2, active compounds read low 1 | S. cerevisiae deletion strains, locus YJL187C, strain SWE1 (second series), active compounds read low 1.01 | S. cerevisiae deletion strains, locus YJR043C, strain POL32, active compounds read low 0.988 | S. cerevisiae deletion strains, locus YKL009W, strain mrt4, active compounds read low 0.997 | S. cerevisiae deletion strains, locus YKL068W, active compounds read low 0.999 | S. cerevisiae deletion strains, locus YKL085W, strain MDH1 (second series), active compounds read low 0.994 | S. cerevisiae deletion strains, locus YKL085W, strain MDH1, active compounds read low 0.994 | S. cerevisiae deletion strains, locus YKL190W, strain CNB1, active compounds read low 0.994 | S. cerevisiae deletion strains, locus YKR001C, strain vps1, active compounds read low 1.01 | S. cerevisiae deletion strains, locus YLR039C, strain RIC1, active compounds read low 1.05 | S. cerevisiae deletion strains, locus YLR058C, strain SHM2, active compounds read low 0.987 | S. cerevisiae deletion strains, locus YLR102C, strain apc9, active compounds read low 1.01 | S. cerevisiae deletion strains, locus YLR262C, strain YPT6, active compounds read low 1.08 | S. cerevisiae deletion strains, locus YLR268W, strain sec22, active compounds read low 1.04 | S. cerevisiae deletion strains, locus YLR330W, strain CHS5, active compounds read low 0.989 | S. cerevisiae deletion strains, locus YLR342W, strain FKS1 (second series), active compounds read low 1.01 | S. cerevisiae deletion strains, locus YLR371W, strain rom2, active compounds read low 1 | S. cerevisiae deletion strains, locus YLR418C, strain cdc73, active compounds read low 1.01 | S. cerevisiae deletion strains, locus YML016C, strain PPZ1, active compounds read low 1.01 | S. cerevisiae deletion strains, locus YML032C, strain rad52, active compounds read low 0.975 | S. cerevisiae deletion strains, locus YML124C, strain tub3, active compounds read low 0.996 | S. cerevisiae deletion strains, locus YMR078C, strain ctf18, active compounds read low 1 | S. cerevisiae deletion strains, locus YMR223W, strain ubp8, active compounds read low 0.989 | S. cerevisiae deletion strains, locus YMR263W, strain SAP30, active compounds read low 0.999 | S. cerevisiae deletion strains, locus YMR307W, strain GAS1, active compounds read low 1.06 | S. cerevisiae deletion strains, locus YNL067W, strain RPL9B, active compounds read low 1.01 | S. cerevisiae deletion strains, locus YNL128W, strain TEP1, active compounds read low 0.972 | S. cerevisiae deletion strains, locus YNL233W, strain BNI4, active compounds read low 1.01 | S. cerevisiae deletion strains, locus YNL250W, strain rad50, active compounds read low 0.997 | S. cerevisiae deletion strains, locus YNL271C, strain bni1, active compounds read low 1.01 | S. cerevisiae deletion strains, locus YNL298W, strain CLA4, active compounds read low 1 | S. cerevisiae deletion strains, locus YNL307C, strain MCK1, active compounds read low 1.01 | S. cerevisiae deletion strains, locus YNL322C, strain KRE1, active compounds read low 0.998 | S. cerevisiae deletion strains, locus YNR052C, strain pop2, active compounds read low 0.996 | S. cerevisiae deletion strains, locus YOL012C, strain htz1 1.64 | S. cerevisiae deletion strains, locus YOL147C, strain pex11, active compounds read low 1 | S. cerevisiae deletion strains, locus YOR061W, strain CKA2, active compounds read low 0.997 | S. cerevisiae deletion strains, locus YOR069W, strain VPS5, active compounds read low 1 | S. cerevisiae deletion strains, locus YOR136W, strain idh2, active compounds read low 1.01 | S. cerevisiae deletion strains, locus YOR144C, strain elg1, active compounds read low 1 | S. cerevisiae deletion strains, locus YOR184W, strain ser1, active compounds read low 1.03 | S. cerevisiae deletion strains, locus YOR316C, strain cot1, active compounds read low 1 | S. cerevisiae deletion strains, locus YPL055C, strain LGE1, active compounds read low 0.992 | S. cerevisiae deletion strains, locus YPL241C, strain CIN2, active compounds read low 0.99 | S. cerevisiae deletion strains, locus YPR119W, strain clb2, active compounds read low 0.998 | S. cerevisiae deletion strains, locus YPR141C, strain kar3, active compounds read low 1 | S. cerevisiae deletion strains, locus YPR163C, strain tif3, active compounds read low 1 | S. cerevisiae deletion strains, locus YPR167C, strain met16, active compounds read low 0.994 | S. cerevisiae deletion strains, strain wtn01, active compounds read low 1.04 | S. cerevisiae strains, strain wild type, active compounds read low 0.976

CC(C)CCCC(C)C1CCC2C3CC[C@H]4C[C@H](O)CC[C@]4(C)C3CC[C@]12C (stereo partly drawn)
inactive: [1] 0.98 | S. cerevisiae deletion strains, locus YHR079C, strain IRE1, active compounds read low 0.985 | [2] 0.992 | S. cerevisiae deletion strains, locus YJR066W, strain TOR1, active compounds read low 0.919 | S. cerevisiae deletion strains, locus YLR113W, strain HOG1, active compounds read low 0.985 | S. cerevisiae deletion strains, locus YNL183C, strain NPR1, active compounds read low 0.916 | S. cerevisiae deletion strains, locus YOR231W, strain MKK1, active compounds read low 0.991 | S. cerevisiae deletion strains, locus YPL256C, strain CLN2, active compounds read low 0.981
